Bioassay records (PubChem BioAssay)
The list is not random: actives were taken first. Their share in the collection is about 8.1%.
MCF10A rerep – induces DNA re-replication in MCF 10a normal breast cells | MCF 10A DNA re-replication, Hoechst nuclear intensity, 48 h | Potency, µM (doses to about 46.1 µM), for inactives: at the highest dose activity, positive = re-replication, usual class: activators | 350,000 tested, 2.9% active; further: % of control where 0% means no effect; nearly all actives have a fitted effect of over 50% in size
ELG1 DNA repair – inhibitors of ELG1-dependent DNA repair in HEK293T cells | HEK293T ELG1-luciferase reporter, luminescence, 16 h; DNA damage induced by 5-fluorouridine | Potency, µM (series often up to 46.1 µM), inactives show at the highest dose activity change, negative = inhibition, actives largely listed as inhibitors | 330,000 tested, 2.3% active | AID 504467; further: on the % scale 0 is the no-effect control and ±100 the full control effect; nearly all actives have a fitted effect of over 55% in size
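5-Fluorouridine DNA damage + compound/DMSO, 2,000 cells/well, 16 h, 37 °C/5% CO2. ONE-Glo, 30 min RT, luminescence. Readout = decrease in reporter signal.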
KB-3-1 tox – kills parental KB-3-1 adenocarcinoma cells; KB-3-1 viability, CellTiter-Glo ATP luminescence, 72 h; Potency, µM (doses to about 46.1 µM), usual class: cytotoxic; 400,000 tested, 1.4% active; AID 1347075; further: on the % scale 0 is the no-effect control and ±100 the full control effect; nearly all actives have a fitted effect of over 60% in size
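Using CellTiter-Glo luminescence, growth of non-resistant KB-3-1 adenocarcinoma cells is assessed 72 h after pin-tool compound addition at 37 °C. Normalized responses across the concentration series yield fitted curves.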
SW480 rerep – inducers of DNA re-replication in SW480 colon cancer cells; SW480 DNA re-replication, Hoechst DNA content imaging, 48 h; Potency, µM (highest dose often 46.1 µM), without a hit: at the highest dose re-replication activation, most hits filed as activators; 340,000 tested, 1.8% active; further: % of control where 0% means no effect; nearly all actives have a fitted effect of over 55% in size
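Quantitative HTS format with DMSO vehicle controls; 48 hr drug incubation at 37 C, then 40 min Hoechst staining and scanning imager measurement at 405 nm excitation.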
KB-V1 MDR tox – kills drug-selected multidrug resistant KB-V1 cells | KB-V1 MDR cells viability, CellTiter-Glo, 72 h | Potency, µM (doses to about 46.1 µM), actives largely listed as cytotoxic | 400,000 tested, 3.4% active | AID 1347076; further: on the % scale 0 is the no-effect control and ±100 the full control effect; nearly all actives have a fitted effect of over 60% in size
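Drug-selected KB-V1 cells, grown in DMEM lacking phenol red with 10% FBS, receive compound titrations; after three days at 37 degrees C, surviving cell ATP is quantified by CellTiter-Glo luminescence and responses normalized and curve-fitted.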
The depositor's hits bear a star; i = inactive; ? = inconclusive; · = no result given; ! = a repeat was not active; [ ] = another dose, or the depositor's remark. The call rests on the fitted dose curve; in most records, active means well fitted curve in the direction sought with a large enough effect; inconclusive means small, poorly fitted or top-dose-only effect, or another doubt; inactive means no such curve, though single readings can be large; an effect the other way counts as inactive or inconclusive. Potency means the concentration at half of the fitted maximal effect.

SMILES	MCF10A rerep	ELG1 DNA repair	KB-3-1 tox	SW480 rerep	KB-V1 MDR tox
Cc1ccc(C)c(OCC(=O)N/N=C/c2c(C)nn(-c3ccccc3)c2Cl)c1C	?	0%	?	?	8.2µM*
O=C(c1cccc2ccccc12)C1CCCN(C(=O)CCN2CCCO2)C1 (centres undefined)	1%	-7%	i	-6%	?
Cc1cc(C(=O)CN2C(=O)c3cccc(N)c3C2=O)c(C)n1Cc1cccs1	2.6µM*	?	i	?	i
COCc1cc(/C=N\NC(=O)Cc2ccc(OC)cc2)ccc1OC	-3%	-1%	i	3%	23µM*
O=C(O)COc1ccc2occ(C(=O)c3ccccc3)c2c1	-3%	12%	i	-8%	i
Cn1c(SCC(=O)N2CCN(c3cccc(Cl)c3)CC2)nnc1-c1ccncc1	5%	22%	13µM*	1%	16µM*
COc1ccc(COc2cc(-c3cccc(OC)c3)nc3ccc(NC(=O)c4ccccc4)cc23)cc1	4.6µM*	6.5µM*	16µM*	16µM*	i
COc1ccccc1CNC(=O)C1CCN(C(=O)N(C)C)CC1	2%	?	i	-9%	i
CCOCCCNC(=O)c1ccc(OC(C)=O)cc1	2%	4%	i	-25%	i
CCOc1ccc2nc(N/C(N)=N/C(=S)Nc3cccc(C)c3)nc(C)c2c1	-2%	-3%	i	-7%	23µM*
COc1ccc(CCNc2c(C)c(C)nc3ncnn23)cc1	?	-1%	i	8.2µM*	i
Cc1ccc(-c2cc(C(=O)N/N=C/c3c(C)nn(-c4ccccc4)c3C)n[nH]2)s1	?	?	i	1.3µM*	i
COc1cc(CNC(=O)c2cc(-c3ccccc3)n[nH]2)cc(OC)c1OC	·	·	i	·	i
O=C(Nc1ccc(N2CCCCC2)c(C(=O)O)c1)c1ccco1	-1%	?	i	-6%	i
C[C@@H]1NC(=O)c2cc([N+](=O)[O-])cc(I)c2NCCCC[C@@H](C(N)=O)NC(=O)[C@H](CC(N)=O)NC1=O	-3%	19%	i	12%[9.22 µM]	i
Cc1ccc(OC(C)C(=O)OCC(=O)Nc2sccc2C(N)=O)cc1 (centres undefined)	?	-13%	i	?	i
Cc1ccc(-n2c(N)c(C(=O)Nc3c(C)n(C)n(-c4ccccc4)c3=O)c3nc4ccccc4nc32)cc1	1%	2%	?	1%	23µM*
CN1CCc2c(sc(NC(=O)c3ccco3)c2C(N)=O)C1	-1%	16%	i	-5%	i
Cn1cccc1/C=C1/SC(=S)N(CC(=O)O)C1=O	-14%	3%	?	2%	i
Cn1c(CN2CCCCC2)nc2cc(NC(=O)c3ccccc3Cl)ccc21	-3%	?	?	0%	15µM*!
CN(C)c1ccc(/C=C/c2cc(N(C)C)nc3ccccc23)cc1	·	·	0.58µM*	·	1.8µM*
CCC(Oc1ccc(C)cc1)C(=O)Nc1ccc(S(=O)(=O)Nc2nccs2)cc1 (centres undefined)	25%	4%	i	1%	i
COC(=O)c1cc(C(=O)c2ccc(Cl)cc2Cl)cn1C	0%	7%	?	-11%	13µM*
O=C(NCc1ccccn1)c1ccc(Cl)c(S(=O)(=O)NCc2ccccc2)c1	-4%	-1%	i	-1%	i
CN(C)c1ccc(C=Cc2cnccn2)cc1	18µM*	·	i	?	i
SMILES	MCF10A rerep	ELG1 DNA repair	KB-3-1 tox	SW480 rerep	KB-V1 MDR tox
O=C(NCC(c1ccco1)N1CCCC1)c1cn(-c2ccccc2)nc1-c1ccc(F)cc1 (centres undefined)	21µM*	?	i	?	i
CNC(=O)C(=O)NCC(c1cccs1)S(=O)(=O)c1ccc(C)cc1 (centres undefined)	4%	9%	i	-5%	i
CN(CC(=O)Nc1cccc(F)c1)CC(=O)Nc1cccc(S(N)(=O)=O)c1	1%	-8%	i	-3%	i
Cc1ncc(CO)c(/C=N/NC(=O)c2ccc(O)cc2)c1O	-4%	13%	i	·	i
O=C(Cc1ccc(-n2c(=O)c3ccccc3n(Cc3ccc(F)cc3)c2=O)cc1)NCC1CCCO1 (centres undefined)	5%	10µM*	i	0%	i
COc1cccc(Nc2nc(NCC3CCCO3)c3ccccc3n2)c1 (centres undefined)	?	?	?	3%	2.3µM*
Cc1c(NC(=O)C(C)Oc2ccccc2F)c(=O)n(-c2ccccc2)n1C (centres undefined)	?	3%	?	-15%	i
